Among the data in PubChem BioAssay AID1069 (NMMLSC, 2008) are side scatter shift values, retold here.

The nature of this test: activators of LNCaP cell differentiation, retest, confirmation, side scatter shift, flow cytometry (AID 1069).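 Note: LNCaP human prostate cancer cells in low-serum medium with charcoal-stripped FBS; percent of cells with raised granularity gated so DMSO controls show 10%.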 Conditions: 4 d, stronger effect = higher value. On the technique in general: Flow cytometry measures light scatter and fluorescence of single cells or particles in a stream.

Each structure is given as a SMILES string. The source made the active and inactive calls.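 Rule for the calls: active = high combined rank on largest and smallest cell-count-weighted shift across three tests, rank score above 45, floors 50 and 25 (some results past the limit were not filed as active); inactive = the rest.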

With `O=C(NCc1ccc(Cl)cc1)c1noc2c1CCCC2`, the side scatter shift runs as follows: (at 100 µM) 8% (inactive); (side scatter shift, at 10 µM) 3.3%.

Regarding `CCN(CC)CCCNC(=O)c1cc(-c2cccc(Cl)c2)on1`, the side scatter shift is, setting by setting: (at 100 µM) 4.1% (inactive); (side scatter shift, at 10 µM) 4.25%.

For the compound `O=C(c1ccc2c(c1)OCCO2)N1CCCCC1`, the side scatter shift reads like this: (at 100 µM) 7.7% (inactive); (side scatter shift, at 10 µM) 8.05%.

Consider `CCCCC(=O)NCCc1ccc(S(N)(=O)=O)cc1`, for which the side scatter shift was 12.6% (inactive) (at 100 µM) and 11.9% (side scatter shift, at 10 µM).

Turning to `O=C(NCCCN1CCN(c2ccccc2F)CC1)C1CCC(=O)N1C1CCCCC1` (stereo not given), the side scatter shift runs as follows: (at 100 µM) 8% (inactive); (side scatter shift, at 10 µM) 4.05%.

Regarding `Cc1cccc(N2CCN(C(=O)CCNC(=O)Cn3ccc4ccccc4c3=O)CC2)c1C`, the side scatter shift is, setting by setting: (at 100 µM) 0% (inactive); (side scatter shift, at 10 µM) 2%.

On to `CCN(CCNC(=O)C1CCN(Cc2nc(-c3ccc(Cl)cc3)oc2C)CC1)c1ccccc1`, for which the side scatter shift is, setting by setting: (at 100 µM) 25% (inactive); (side scatter shift, at 10 µM) 26.4%.

With `Cc1oc(-c2ccc(Cl)cc2)nc1CN1CCC(C(=O)N2CCN(Cc3ccccc3)CC2)CC1`, the side scatter shift is, setting by setting: (at 100 µM) 33.3% (active); (side scatter shift, at 10 µM) 53.7%.

Turning to `CCCN(CCC)CCNC(=O)C1CCN(Cc2nc(-c3ccc(Cl)cc3)oc2C)CC1`, the side scatter shift is 76.4% (active) (at 100 µM) and 74% (side scatter shift, at 10 µM).

As to `Cn1c(=O)cc(SCC(=O)NCCCN2CCN(c3ccc(F)cc3)CC2)c2ccccc21`, the side scatter shift (at 100 µM) was 46.7% (inactive) and the side scatter shift (side scatter shift, at 10 µM) worked out at 8.35%.

For the compound `Cc1ccnc(NC(=O)CCC(=O)N(CC(=O)NC2CCCCC2)c2cccc(C)c2C)c1`, the side scatter shift (at 100 µM) is 11.1% (inactive) and the side scatter shift (side scatter shift, at 10 µM) came to 6.85%.

With `CCn1c(=O)cc(SCC(=O)NCCCN2CCN(c3ccccc3F)CC2)c2ccccc21`, the side scatter shift by setting is: (at 100 µM) 0% (active); (side scatter shift, at 10 µM) 33.5%.

With `O=C(CCn1c(=O)[nH]c2ccccc2c1=O)NCCCN1CCN(c2cccc(Cl)c2)CC1`, the side scatter shift by setting is: (at 100 µM) 35.7% (inactive); (side scatter shift, at 10 µM) 11.1%.

For the compound `COc1ccc(-c2noc(CCC(=O)NCCCN3CCC(Cc4ccccc4)CC3)n2)cc1`, the side scatter shift is 21.7% (inactive) (at 100 µM) and 28.6% (side scatter shift, at 10 µM).

Take `CCCS(=O)(=O)N1CCCC(C(=O)NCCCN2CCN(c3cccc(Cl)c3)CC2)C1` (stereo not given): the side scatter shift (at 100 µM) is 17% (inactive) and the side scatter shift (side scatter shift, at 10 µM) came out at 6.55%.

As for `Cc1ccc(C(=O)/C=C/Nc2cccc(O)c2)cc1`, the side scatter shift was 35.3% (inactive) (at 100 µM) and 4.85% (side scatter shift, at 10 µM).

Regarding `Cc1cc(C)nc(N2CCC(C(=O)Nc3ccc(Oc4ccccc4)cc3)CC2)n1`, the side scatter shift reads like this: (at 100 µM) 44.1% (inactive); (side scatter shift, at 10 µM) 3.05%.

In the case of `COc1ccc(-c2noc(CCC(=O)NCCCN3CCC(C)CC3)n2)cc1`, the side scatter shift was 23.8% (inactive) (at 100 µM) and 4.9% (side scatter shift, at 10 µM).

Regarding `COc1cccc(Oc2cnc(N)nc2-c2ccc(OC)cc2O)c1`, the side scatter shift is, setting by setting: (at 100 µM) 22.2% (inactive); (side scatter shift, at 10 µM) 6.3%.

`CCN(CC)CCNC(=O)c1ccc(N2CCCCC2)c(NS(=O)(=O)c2ccc(C)cc2)c1`: the side scatter shift (at 100 µM) was 17.6% (inactive) and the side scatter shift (side scatter shift, at 10 µM) was determined as 38.6%.

For `Cc1cc(N2CCC(N(C)C3CCCC3)CC2)nc2cc(O)ccc12`, the side scatter shift is, setting by setting: (at 100 µM) 65.4% (inactive); (side scatter shift, at 10 µM) 22.5%.

Consider `COc1cc(C2C3=C(Nc4ncnn42)c2ccccc2CC3)cc(OC)c1OC` (stereo not given), for which the side scatter shift is 11.2% (inactive) (at 100 µM) and 4.5% (side scatter shift, at 10 µM).

For the compound `N=c1c(C(=O)NC2CCCC2)cc2c(=O)n3ccccc3nc2n1C1CCCC1`, the side scatter shift is, setting by setting: (at 100 µM) 16.7% (inactive); (side scatter shift, at 10 µM) 7.85%.

`CCOC(=O)N1CCC(NC(=O)c2cc3c(-c4cccc(OC)c4)nn(C)c3s2)CC1`: the side scatter shift is 7.7% (inactive) (at 100 µM) and 2.35% (side scatter shift, at 10 µM).

Regarding `Cc1ccccc1-c1nc(CN2CCC(C(=O)NCCCN3CCCC3)CC2)c(C)o1`, the side scatter shift (at 100 µM) is 40% (inactive) and the side scatter shift (side scatter shift, at 10 µM) stood at 19.4%.
